One test deals with Staphylococcus aureus. Put plainly: Antibacterial activity against Staphylococcus aureus MRSA ATCC 43300 (CO-ADD:GP_020); MIC in CAMBH media using NBS plates, by Resazurin F(560/590). It is filed as functional. The note with it: Concentration 20 uM, ASSAY_TEST Inhibition of Bacterial Growth, detection method Resazurin, Fluorescence (ex560/em590), MEDIA CAMHB, plate type 384well, CORNING #3640, time 18 hr.

A further test deals with Acinetobacter baumannii. Put plainly: Antibacterial activity against Acinetobacter baumannii ATCC 19606 (CO-ADD:GN_034); MIC in CAMBH media using NBS plates, by Resazurin F(560/590). It is filed as functional. The note with it: Concentration 20 uM, ASSAY_TEST Inhibition of Bacterial Growth, detection method Resazurin, Fluorescence (ex560/em590), MEDIA CAMHB, plate type 384well, CORNING #3640, time 18 hr. (In general: Alamar Blue is a resazurin reagent that responds to reducing activity.)

In another test the test system is Escherichia coli. Put plainly: Antibacterial activity against Escherichia coli ATCC 25922 (CO-ADD:GN_001); MIC in CAMBH media using NBS plates, by Resazurin F(560/590). Particulars: Concentration 20 uM, ASSAY_TEST Inhibition of Bacterial Growth, detection method Resazurin, Fluorescence (ex560/em590), MEDIA CAMHB, plate type 384well, CORNING #3640, time 18 hr. The format is functional.

The next test relates to Klebsiella pneumoniae. Particulars: Concentration 20 uM; ASSAY_TEST Inhibition of Bacterial Growth; detection method Absorption (OD600); MEDIA CAMHB; plate type 384well; NBS; CORNING #3640; time 18 hr.
Another test concerns Candida albicans. Particulars: 20 µM.
A further test relates to Cryptococcus neoformans. Particulars: Concentration 20 uM; ASSAY_TEST Inhibition of Fungal Growth; detection method Resazurin; Absorption (OD600-OD570); plate type 384well; NBS; CORNING #3640.

Data on 23 compounds can be found in ChEMBL document CHEMBL4296182, “CO-ADD screening of NIH NCI Diversity Set V”.

For part of these data: Potency and affinity values are given separately.

A word on the Inhibition: it is the drop in the measured response relative to a control, in per cent. With `CC1(C)CCSC(/C=C/c2ccccc2)=N1`, the Inhibition in the test on Staphylococcus aureus is 5.78%; in the test with Acinetobacter baumannii, 13.91%; in the test with Escherichia coli, -1.41%; with Klebsiella pneumoniae, 18.54%; with Candida albicans it was 1.26%; with Cryptococcus neoformans, -4.58%.
With `CC(C)NCC1CCc2cc(CO)c([N+](=O)[O-])cc2N1` (stereo not drawn) [OXAMNIQUINE], the Inhibition was 9.47% with Staphylococcus aureus; -13.41% in the test with Acinetobacter baumannii; 4.95% with Escherichia coli; 3.1% in the test on Klebsiella pneumoniae; 2.55% with Candida albicans; -8.23% in the test with Cryptococcus neoformans.
Regarding `C=CCOc1ccc(S(C)(=O)=O)cc1`, the Inhibition in the test on Staphylococcus aureus is -0.52%; in the test with Acinetobacter baumannii, -11.44%; in the test on Escherichia coli it was 7.79%; with Klebsiella pneumoniae, 4.92%; in the test with Candida albicans, 1.73%; in the test on Cryptococcus neoformans it was -10.45%.
On to `Clc1ccccc1/C=C/c1ccnc2ccccc12`, for which the Inhibition was 12.2% with Staphylococcus aureus; 3.17% with Acinetobacter baumannii; 1.57% in the test with Escherichia coli; 12.59% in the test with Klebsiella pneumoniae; 30.4% in the test with Candida albicans; -3.47% in the test with Cryptococcus neoformans.
Regarding `CCOP(=O)(OCC)/C(C#N)=C/c1c[nH]c2ccccc12`, the Inhibition in the test with Staphylococcus aureus was 16.69%; in the test with Acinetobacter baumannii, 9.53%; with Escherichia coli, -1.43%; with Klebsiella pneumoniae it was 13.34%; with Candida albicans it was -0.38%; with Cryptococcus neoformans, -5.67%.
In the case of `CC(C)c1nc2c(=O)n(C)c(=O)n(C)c2[nH]1`, the Inhibition was 10.47% with Staphylococcus aureus; -19.52% with Acinetobacter baumannii; 12.69% with Escherichia coli; -1.01% with Klebsiella pneumoniae; -1.8% with Candida albicans; -13.14% with Cryptococcus neoformans.
On to `CSc1nc(S)c2[nH]c(S)nc2n1`, for which the Inhibition in the test on Staphylococcus aureus was 13.61%; in the test with Acinetobacter baumannii, -13.83%; with Escherichia coli, 6.32%; in the test on Klebsiella pneumoniae, 11%; in the test with Candida albicans, 6.49%; in the test with Cryptococcus neoformans, 2.53%.
Take `CC12C(=O)N(c3nccs3)C(=O)C1(C)C1CCC2O1` (stereo not drawn): the Inhibition with Staphylococcus aureus is 6.57%; in the test with Acinetobacter baumannii, 6.5%; in the test on Escherichia coli it was 7.81%; with Klebsiella pneumoniae it was 14.08%; with Candida albicans, 2.65%; in the test with Cryptococcus neoformans, -13.24%.
For `N#CNC(=N)c1ccccc1`, the Inhibition is 0.25% with Staphylococcus aureus; 1.21% in the test on Acinetobacter baumannii; -14.26% with Escherichia coli; 9.63% with Klebsiella pneumoniae; 1.62% with Candida albicans; 22.72% in the test with Cryptococcus neoformans.
On to `Nc1ccc(C(=O)Nc2ccc(NC(=O)c3ccco3)c(O)c2)cc1`, for which the Inhibition with Staphylococcus aureus is 1%; in the test with Acinetobacter baumannii, 0.24%; with Escherichia coli it was 0.6%; in the test on Klebsiella pneumoniae, 17.4%; in the test on Candida albicans, 3.85%; in the test on Cryptococcus neoformans it was -8.99%.
For `c1ccc(CSc2nc3c[nH]cnc-3n2)cc1`, the Inhibition was 8.72% in the test with Staphylococcus aureus; -4.41% in the test with Acinetobacter baumannii; 6.08% in the test with Escherichia coli; 8.84% in the test on Klebsiella pneumoniae; 0.41% in the test with Candida albicans; 13.03% in the test with Cryptococcus neoformans.
Take `Cc1cccc(C(O)C(O)c2cccc(C)n2)n1` (stereo not drawn): the Inhibition was 7.22% in the test on Staphylococcus aureus; -14.61% with Acinetobacter baumannii; 8.35% in the test with Escherichia coli; 7.91% with Klebsiella pneumoniae; 0.07% in the test on Candida albicans; -7.77% in the test on Cryptococcus neoformans.
In the case of `O=C(C(Cl)Cl)N1CC2CCC(CC2)C1`, the Inhibition is -8.6% in the test with Staphylococcus aureus; 7.03% in the test with Acinetobacter baumannii; -13.8% with Escherichia coli; 1.03% in the test with Klebsiella pneumoniae; -0.88% in the test with Candida albicans; 23.84% in the test on Cryptococcus neoformans.
Turning to `COc1cc(NC(=O)c2cc3ccccc3cc2O)c(OC)cc1Cl`, the Inhibition with Staphylococcus aureus is 15.9%; in the test with Acinetobacter baumannii it was 4.67%; in the test with Escherichia coli, -1.76%; with Klebsiella pneumoniae, 8.39%; in the test on Candida albicans, 2.82%; with Cryptococcus neoformans it was -1.31%.
Regarding `CSc1nc(N)c(C(=O)Nc2ccc([N+](=O)[O-])cc2)s1`, the Inhibition in the test with Staphylococcus aureus is 3.88%; in the test on Acinetobacter baumannii, 5.85%; in the test on Escherichia coli, 8.19%; with Klebsiella pneumoniae it was 8.8%; in the test on Candida albicans it was 7.49%; with Cryptococcus neoformans, -10.16%.
Turning to `O=C(O)c1cc2cc(OCc3ccccc3)ccc2[nH]1`, the Inhibition in the test on Staphylococcus aureus is 6.76%; in the test on Acinetobacter baumannii, 10.19%; in the test on Escherichia coli, 8.06%; in the test with Klebsiella pneumoniae it was 12.38%; with Candida albicans, 9.61%; in the test with Cryptococcus neoformans, -8.34%.
Consider `O=C(Nc1cccnc1)c1cccc([N+](=O)[O-])c1`, for which the Inhibition in the test on Staphylococcus aureus is 12.72%; in the test with Acinetobacter baumannii, 4.9%; in the test on Escherichia coli, 8.22%; in the test on Klebsiella pneumoniae it was 4.62%; in the test with Candida albicans, 7.68%; with Cryptococcus neoformans, -5.39%.
Turning to `NC(=O)c1ccccc1NC(=O)COc1ccc(Cl)cc1`, the Inhibition is 16.24% in the test with Staphylococcus aureus; 7.59% with Acinetobacter baumannii; 9.93% with Escherichia coli; 7.02% with Klebsiella pneumoniae; 1.18% in the test on Candida albicans; -8.55% in the test with Cryptococcus neoformans.
Consider `O=C1NC(=O)C2(CCc3ccccc32)N1` (stereo not drawn), for which the Inhibition in the test on Staphylococcus aureus was -0.71%; in the test with Acinetobacter baumannii it was -7.84%; in the test with Escherichia coli, 5.32%; with Klebsiella pneumoniae, 9.04%; with Candida albicans, 4.28%; with Cryptococcus neoformans, 0.2%.
Take `CN(C)CC1C2CCC(C2)C1O` (stereo not drawn): the Inhibition was 7.18% in the test on Staphylococcus aureus; -12.67% in the test with Acinetobacter baumannii; 8.84% with Escherichia coli; 23.62% in the test on Klebsiella pneumoniae; 0.82% in the test on Candida albicans; -7.67% with Cryptococcus neoformans.
As for `O=c1oc(-c2ccccc2)c(-c2ccccc2)c2ccccc12`, the Inhibition in the test with Staphylococcus aureus is 13.22%; with Acinetobacter baumannii it was 4.08%; in the test with Escherichia coli, 7.81%; in the test on Klebsiella pneumoniae, 4.41%; in the test with Candida albicans, 1.88%; with Cryptococcus neoformans, -4.28%.
`CN(C)S(=O)(=O)Nc1ccccn1`: the Inhibition in the test with Staphylococcus aureus is 6.72%; with Acinetobacter baumannii, 9.21%; with Escherichia coli, -0.96%; in the test with Klebsiella pneumoniae it was 17.6%; in the test with Candida albicans, 5.95%; in the test on Cryptococcus neoformans it was -3.86%.
For `NC(=O)N/N=C1\CC2CC1C1C=CCC21` (stereo not drawn), the Inhibition in the test with Staphylococcus aureus was 5.27%; in the test with Acinetobacter baumannii, -14.41%; in the test on Escherichia coli, 8.37%; in the test on Klebsiella pneumoniae it was 17.34%; with Candida albicans, -2.08%; in the test with Cryptococcus neoformans it was -9.13%.
